# Screening data from PubChem BioAssay.
# A selection: hits, their analogues and other compounds. The true share with any hit is near 7.2%.
# HCV inh: qHTS Assay for Inhibitors of Hepatitis C Virus (HCV) | 340,000 compounds, 3.4% hits | Potency, µM (titrated, usually from 41.8 µM), most hits filed as inhibitors | AID 651820, 2012 | Huh7.5.1 HCVcc-Cre infection, luciferase reporter, 44 h
#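 A cell-based infection assay in which seeded cells (1,000 per well) receive test compound after 4 h, are inoculated with HCVcc-Cre at approximately 0.5 moi, and are incubated 44 h before luminescence detection.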
# Marburg entry inh: qHTS for inhibitors of binding or entry into cells for Marburg Virus | Potency, µM (top dose mostly 37.8 µM), usual class: inhibitors | 300,000 compounds, 1.8% hits | AID 540276, 2011 | Marburg virus pseudotyped entry inhibition, cell reporter; calls by dose curve; tested in HEK293 cells
# LASV entry inh: qHTS for Inhibitors of binding or entry into cells for Lassa Virus; Lassa virus pseudotype entry inhibition, cell reporter; Potency, µM (doses to about 37.9 µM), hits mostly inhibitors; 300,000 compounds, 1.2% hits; AID 540256, 2011; calls by dose curve; tested in HEK293 cells; further: nearly all actives have a fitted effect of over 50% in size
# Sm TGR inh: qHTS Assay for the Inhibitors of Schistosoma Mansoni Peroxiredoxins. Schistosoma mansoni thioredoxin glutathione reductase (TGR), Q962Y6. purified TGR, DTNB reduction, TNB absorbance 405 nm. Potency, µM (series often up to 114 µM), usual class: inhibitors. 360,000 compounds, 3% hits; further: nearly all actives have a fitted effect of over 60% in size
#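 Kinetic colorimetric format: TGR-catalysed, NADPH-driven DTNB reduction monitored via TNB absorbance. Enzyme dispensed at 20 nM; compound exposure 15 min at room temperature before reaction start.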
# FMDV inh: High Throughput Screening for Foot and Mouth Disease Virus Antivirals; FMDV antiviral cell-based qHTS; Potency, µM (titrated, usually from 57.9 µM), hits mostly inhibitors; 410,000 compounds, 1.2% hits; AID 1159524, 2015; calls by dose curve; tested in HEK293T cells; further: read-out not given here; nearly all actives have a fitted effect of over 45% in size
# RE007 growth inh: qHTS Assay for Inhibitors of the HIV-1 protein Vpr | S. pombe RE007 Vpr strain, BacTiter-Glo ATP luminescence, 24 h | Potency, µM (series often up to 92.2 µM), usual class: inhibitors | 360,000 compounds, 0.21% hits; active means well fitted falling curve with a large enough effect; inconclusive means small, poorly fitted or top-dose-only effect; inactive means no such curve, though single readings can be large or run the other way; further: nearly all actives have a fitted effect of over 50% in size
#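 Fission yeast RE007 carrying one integrated HIV-1 vpr copy, seeded at OD 0.01 in PMG+AL medium with 23 nL pinned compound. Grown 24 h at 30 degrees; viability read by BacTiter-Glo luminescence after 5 min.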
# Hits are given with their value; . = inactive; ? = inconclusive; / = no result given; ! = a repeat was not active; [ ] = dose if it differs, or a comment. Unless noted, the call rests on the fitted dose curve; in most records, active means well fitted curve in the direction sought with a large enough effect; inconclusive means small, poorly fitted or top-dose-only effect, or another doubt; inactive means no such curve, though single readings can be large; an effect the other way counts as inactive or inconclusive.
SMILES,HCV inh,Marburg entry inh,LASV entry inh,Sm TGR inh,FMDV inh,RE007 growth inh
Cc1ccc(C)c(N2CCN(C(=O)C3CCC(CNS(=O)(=O)c4ccc(Br)s4)CC3)CC2)c1 (configuration not stated),/,.,.,.,?,/
CN(C(=O)c1ccc(NC(=O)Cc2cccc(NC(=O)C3CCCN(C(=O)CCc4ccccc4)C3)c2)cc1)C1CC1 (configuration not stated),.[8.37 µM],/,/,/,.,.
O=C(c1ccc(Oc2ccc([N+](=O)[O-])cc2)cc1)N1CCCCCC1,25µM,5.6µM,?,.,.,.
COC(=O)c1c(NC(=O)c2ccc([N+](=O)[O-])o2)sc2c1CCN(C(C)C)C2,2.8µM,?,?,.,?,.
O=C(O)c1ccc(C2NCC(c3ccccc3Cl)c3c2[nH]c2ccccc32)cc1 (configuration not stated),.,?,.,.,.,.
CCOC(=O)C1CCN(Cc2cn3c(-c4ccc(OC)cc4)nnc3s2)CC1,/,/,.,?,?,/
CCc1cc2c(N3CCCCC3)ncnc2s1,11.2µM,.,.,.,?,.
CCN(CC)c1ccc2c(C)c(-c3ccc(N)cc3)c(=O)oc2c1,8.9µM,?,10µM,.,.,.
Cc1cc(F)ccc1S(=O)(=O)Nc1ccccc1C(=O)Nc1ncn[nH]1,.,.,.,.,.,.
CCOc1ccc(NS(=O)(=O)c2ccc3c(c2)CCCN3C(=O)C2CCC2)cc1,/,/,?,.,.,/
CCc1c(-c2ccccc2)nc2ccccc2c1C(=O)NC(C)c1ccccc1 (configuration not stated),/,/,.,.,.,/
CC(=O)c1cn(CCCOc2ccccc2)c2ccccc12,7.08µM,/,/,.,?,.
CCN(CC(=O)Nc1cc(Cl)ccc1C)C(=O)C1CCN(c2ncnc3sc(C)c(C)c23)CC1,/,/,/,/,18µM,.
CC1(C)CC(=O)C2=C(C1)OC(N)=C(C#N)C21CCN(Cc2ccccc2)CC1,.,?,.,14µM,.,.
Cc1occc1-c1nnc(SCC(=O)c2ccc(Cl)cc2)n1C,?,.,.,39.8µM,.,.
CCN(CC)c1ccc(NC(=O)CCS(=O)(=O)c2cc3c(cc2Cl)NC(=O)CO3)c(C)c1,/,/,.,.,.,/
CCc1ccc(NC(=O)Cn2c(=O)n(CCCCC(=O)NCc3ccc4c(c3)OCO4)c(=O)c3ccccc32)cc1,/,.,.,.,.,/
C=CCn1c(-c2ccc(OC)cc2)csc1=Nc1c(C)n(C)n(-c2ccccc2)c1=O,?,.,.,.,22µM,.
CCOC(=O)C1CCCN(C2CC(=O)N(c3ccccc3)C2=O)C1 (configuration not stated),.,/,/,?,.,?
O=S(=O)(c1ccccc1)N1CCN(c2ncnc3sc(-c4ccccc4)cc23)CC1,.,?,.,.,?,.
COc1ccc(CNC(=O)C2CCN(C(=O)c3ccc(-n4ccc5ccccc54)s3)CC2)cc1,/,/,?,.,?,/
Fc1ccc(-c2nc3ccncc3[nH]2)cc1,.,.,.,.,.,.
CCOC(=O)C1=C(c2ccccc2)NC(=O)NC1c1ccc(O)c(Cl)c1 (configuration not stated),.,/,/,.,8.9µM,.
COC(=O)c1cn([C@@H]2C[C@@H](C(=O)Nc3cccc(SC)c3)N(C3CCCCCC3)C2)nn1,/,/,/,/,.,/
CCCCC[C@H]1CCCCC[C@@H](O)C[C@@H](O)[C@@H](O)/C=C/C(=O)O1,/,/,/,/,.,.
SMILES,HCV inh,Marburg entry inh,LASV entry inh,Sm TGR inh,FMDV inh,RE007 growth inh
O=C(Cn1cc(SCc2ccc(Br)cc2)c2ccccc21)N1CCCCC1,/,/,.,.,.,/
COC(=O)c1cc(NC(=O)c2c(F)c(F)c(F)c(F)c2F)cc(C(=O)OC)c1,12.6µM,?,?,.,.,.
O=C(NNC(=S)NC(=O)c1ccc(Br)cc1)c1ccc([N+](=O)[O-])cc1,.,/,/,100µM,.,.
O=C(Nc1cccc(C(=O)OCc2cc(=O)n3c4c(sc3n2)CCCC4)c1)c1ccc(Cl)cc1,/,/,.,.,.,/
COc1cc(OC)cc(-c2oc(=O)c3cc(OC)c(OC)cc3c2C#CCCO)c1,?,/,/,/,.,.
COc1ccc(-c2csc(=Nc3ccccc3)n2CCO)cc1,13µM!,?,.,.,25µM,.
O=Cc1coc2c(ccc3ccccc32)c1=O,/,/,/,28µM,/,/
O=C(c1ccc(Oc2ccc([N+](=O)[O-])cc2Cl)cc1)N1CCCC1,.,.,.,.,.,.
CN(C)c1ccc(/C=c2\sc3n(c2=O)CCCN=3)cc1,?,?,2µM,.,.,.
COc1cc(C(=O)Nc2nc3ccc(S(C)(=O)=O)cc3s2)cc(OC)c1C,3.5µM,.,?,.,?,.
CCOc1ccc(NC(=S)N=Nc2c(O)[nH]c3ccccc23)cc1,13µM,?,?,.,.,.
CCCC[C@]12Cc3cc(C#N)ccc3[C@H](O1)c1c(c3ccccc3oc1=O)O2,/,.,/,/,/,/
CCOC(=O)C1(Cc2cccc(OC)c2)CCCN(C(=O)c2ccc(OC)o2)C1 (configuration not stated),?,.,.,50µM,.,.
CC(=O)O[C@H]1CCC2C3CC[C@H]4[C@@H](O)[C@H](O)CC[C@]4(C)C3CC[C@@]21C (some centres not stated),.,.,.,/,.,.
CCc1ccc(NC(=O)c2ccc(CNS(=O)(=O)c3ccc4c(c3)C(C)(C)C(=O)N4C)cc2)cc1,/,/,.,.,?,/
Clc1ccc(-c2nc3nc4ccccc4nc3n2Cc2ccco2)cc1,.,?,.,20µM,.,.
Cc1ccc2c(c1)/C(=C/c1ccco1)C(=O)N2,11µM,?,.,?,.,.
Fc1ccc(Nc2nc3ccccc3n3cnnc23)c(F)c1,/,.,/,.,.,/
CCC(=O)N1CCc2cc(Br)cc(S(=O)(=O)NCc3ccccc3OC)c21,.,.,/,.,.,.
CC(=O)N1CCC2(CC1)C(C#N)=C(N)OC1=C2C(=O)CC(C)(C)C1,.,.,.,.,.,.
COCC(C)n1c(SCc2cc(C(=O)OC)c(C)o2)nc2ccccc2c1=O (configuration not stated),11µM,?,?,.,?,.
Cc1cccc(C(=O)N(Cc2ccco2)Cc2ccccc2F)c1,/,.,.,.,.,/
COc1ccc(CC(=O)Nc2nc3c(s2)CCCC3)cc1,/,2.5µM,4µM,.,.,/
O=[N+]([O-])c1nn(-c2ccc3c(c2)OCCO3)n(O)c1=NCc1ccccc1Cl,.,.,.,.,/,.
COc1cc(OC)cc(-c2cc3ncccc3cn2)c1,11.2µM,/,/,.,.,.
